About 83,000 compounds went through this panel and 20% of them were active in at least one assay; those are over-represented in the sample as a whole.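 The test compound was applied at a single concentration to cells in 96-well plates for 48 hours, and percent growth was recorded.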 The source made the active and inactive calls. Rule for the calls: active = growth percent below 10; inactive = the rest.

For the assay, the system named is SW-620 colon. The assay can be described thus: NCI-60 one-dose screen, 48 h (100 = growth as untreated, 0 = no growth, -100 = all killed). Particulars: 10 µM unless noted.
As for `COc1ccc(C(=NNS(=O)(=O)c2ccc(C)cc2)c2ccccc2)cc1OC`, the growth was 101% (inactive).
`CNC(=O)c1cc(Oc2ccc3c(c2)sc2nc(-c4ccc(N(C)C)cc4)cn23)ccn1`: the growth was 27.9% (inactive).
For `CN1CCN(Cc2ccc(/C=N/Nc3ccnc4cc(Cl)ccc34)cc2)CC1`, the growth was 69.9% (inactive).
The result for `O=C1Nc2ccccc2/C1=N\c1nnc(-c2ccccc2)o1` reads 95.3% (inactive).
As for `COc1ccc2c(c1)C=CC1(O2)Oc2ccc(OC)cc2C=C1C` (centres undefined), the figure is 29.8% (inactive); as for `Cn1cc(-c2nn3cc(-c4ccncc4)nc3s2)c2cc(Br)ccc21`, 42.3% (inactive); as for `C#Cc1nc(/C=C/CCCCCCC(=O)NO)cs1`, 29.3% (inactive).
Consider `CC[C@]12CC(C(=O)OC)=C3Nc4ccccc4[C@@]34CCN(C14)[C@@H]1c3cc4c(cc3O[C@@H]1[C@H]2O)NC1=C(C(=O)OC)C[C@@]2(CC)C3N(CC[C@@]143)C[C@H]1O[C@H]12` (some centres undefined), for which the growth is 23.5% (inactive).
Consider `O=C(CCCCCCN1CC(=O)N2[C@@H](C3CC3)c3[nH]c4ccccc4c3C[C@H]2C1=O)NO`, for which the growth was 61.2% (inactive).
